The results in this text go back to PubChem BioAssay.

A short description of this test: COS7 lysate on small-molecule microarray, probe aHis, 635 nm (AID 1123).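 Further: z-score combines 667nm fluorescence intensity with signal-to-noise per printed compound spot.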 As to conditions: COS7 cell lysate, fluorescence, higher = more signal.
For the compound `CCCC=C(CCC)[C@@H](NS(=O)(=O)c1ccc(-c2ccccc2)cc1)c1ccc(C(=O)OC)cc1`, the composite z-score was found to be 0.257. With `COc1ccc([Si](C)(C)[C@@H]2[C@@H](CC(=O)N(CCO)Cc3ccccc3)O[C@]3(C(=O)N(Cc4cccc(N5CCC5=O)c4)c4ccccc43)[C@H]2C)cc1`, the composite z-score turned out to be 2.49. Turning to `CCC1=C2CN(Cc3ccccc3Br)[C@@H]([C@@H](O)Cc3ccccc3)C2C=CCC1` (stereo partly specified), the composite z-score was 1.01. Consider `CO[C@H]1COC(=O)[C@H](C)COC(=O)[C@H](Cc2ccccc2)NC(=O)CC=C[C@H]1C`, for which the composite z-score is -0.826.

On to `Cc1ccc(S[C@]2(C(=O)NC3CC3)CC(=O)N(Cc3cc(C(F)(F)F)cc(C(F)(F)F)c3)[C@@H]2c2ccc(CO)cc2)cc1`, for which the composite z-score is 0.42. For `CCCC[C@@H]1C[C@H]1[C@@H](NC(=O)c1cccs1)c1ccc(Cl)cc1` the value was 1.08. `COC(=O)C(CC#Cc1ccc2c(c1)[C@]1(C(=O)N2)[C@H](C(=O)N2CCCCCCC2)[C@H]2C(=O)O[C@H](c3ccccc3)[C@H](c3ccccc3)N2[C@@H]1c1ccc(O)cc1)C(=O)OC`: the composite z-score was -0.437. `CC(C)N1CC=CC23O[C@@H]4/C=C\CCCOC(=O)C4[C@H]2C(=O)N(CCO)[C@@H]3C1=O` (stereo partly specified): the composite z-score was 0.572.

The compound `O=C1O[C@H](c2ccccc2)[C@H](c2ccccc2)N2[C@H]1[C@@H](C(=O)NC[C@H](O)c1ccccc1)[C@]1(C(=O)Nc3ccc(C#CC4=CCCCC4)cc31)[C@H]2c1ccc(OCCO)cc1` registered a composite z-score of 0.864. As to `Cc1ccc(S[C@]2(C(=O)NC(C)C)CC(=O)N(C3Cc4ccccc4C3)[C@@H]2c2ccc(CO)cc2)cc1`, the composite z-score is 1.86. For `Cc1ccc(S[C@]2(C(=O)NCCCN(C)C)CC(=O)N(Cc3ccccc3)[C@@H]2c2ccc(CO)cc2I)cc1` the value was 2; for `COc1ccc([C@H]2C[C@H]3C(Br)=C[C@]2(OC)C(=O)[C@]32CO2)cc1`, -0.332; for `COC(=O)[C@H]1[C@@H]2COc3ccccc3[C@H]2N[C@H]1C(=O)OC`, 0.476. Take `C=CC[C@]1(C(N)=O)N=C(c2ccc(OCCCO)cc2)O[C@H]1c1ccccc1CN=[N+]=[N-]`: the composite z-score was 2.69. Turning to `CC(C)[Si](OCC[C@H]1O[C@]2(C(=O)N(Cc3ccccc3)c3ccccc32)[C@@H](C)[C@@H]1[Si](C)(C)O)(C(C)C)C(C)C`, the composite z-score was 0.379. Consider `CC(C)[Si](OCCCNS(=O)(=O)c1ccc(Br)cc1)(C(C)C)C(C)C`, for which the composite z-score amounted to 0.468. Compound `C=CCOC(=O)[C@@H]1[C@H]2C(=O)O[C@H](c3ccccc3)[C@H](c3ccccc3)N2[C@H](c2ccc(OCCOC(=O)[C@H]3C[C@H]4C(=O)N[C@@H](CCCCNC(C)=O)C(=O)N4[C@H]3c3ccc(O)cc3)cc2)[C@@]12C(=O)Nc1ccc(I)cc12` registered a composite z-score of 0.877.

Take `C[C@]1(C(=O)NCCN2CCOCC2)c2ccccc2C(=O)N(Cc2ccccc2)[C@H]1c1ccc(CO)cc1`: the composite z-score was determined as 0.652. With `C=CCN(C(=O)C1N(c2ccc(CCO)cc2)C(=O)C2C(C(=O)O)C3C=CC21O3)C(C)(C)C` (stereo unspecified), the composite z-score was determined as 1.42. Regarding `CCOC(=O)C[C@H]1[C@H](OC(=O)Cc2ccc3c(c2)OCO3)[C@@H](NC(=O)c2ccc3ccccc3c2)c2cc(OCCCO)ccc2N1C(=O)Cc1ccc(OC)cc1`, the composite z-score came out at 1.54.

The compound `COc1ccc([Si](C)(C)[C@H]2[C@H](CCO)O[C@@]3(C(=O)N(Cc4ccc(N5CCCCC5=O)cc4)c4ccccc43)[C@@H]2C)cc1` displayed a composite z-score of 1.79.

Regarding `COc1cc(CO)cc(I)c1O[C@H]1C=C(C(=O)NCCO)C[C@@H](N(CC2CCCCC2)C(=O)c2cc3ccccc3oc2=O)[C@@H]1O`, the composite z-score worked out at 0.14. For the compound `COC(=O)C1=CC(c2ccc(CO)cc2)=CC(C2CC2)N(Cc2sc3ccccc3c2Cl)C=C1C(=O)OC` (stereo unspecified), the composite z-score worked out at 2.78. Turning to `CSCC[C@@H]1NC(=O)CC=C[C@@H](C)COC(=O)[C@H](CCSC)NC(=O)CC=C[C@@H](C)COC1=O`, the composite z-score was -0.45. Turning to `COC(=O)[C@@]1(Cc2ccc(OC)cc2)[C@H]2c3cc(C(=O)N(C)C)n(CCc4ccc(OC)c(Br)c4)c3C[C@H]2CN1C(=O)c1ccccc1`, the composite z-score came to 2.9. Consider `COCC(=C=CC[C@H](O)c1ccc(OCCO)cc1)C[C@H](O)c1ccccn1`, for which the composite z-score was found to be 0.257.

Regarding `O=C(NCc1ccccc1)[C@@]1(Cc2ccccc2)COC(c2ccc(OCCCO)cc2)=N1`, the composite z-score turned out to be 1.71.

As for `CO[C@@H]1COC(=O)[C@H](C)NC(=O)CC=C[C@@H](C)[C@H](OC)COC(=O)[C@H](C)NC(=O)CC=C[C@H]1C`, the composite z-score is -0.466. The result for `CCCC=C(CCC)[C@@H](NS(=O)(=O)c1ccc(C(F)(F)F)cc1)c1ccc(-c2ccccc2)cc1` reads 2.24; that for `CC(C)(C)OC(=O)CC[C@]1(C(=O)N2CCCCC2)N=C(c2ccc(OCCCO)cc2)O[C@H]1c1ccccc1`, 2.94. Take `CC(=O)NCCCC[C@@H]1NC(=O)[C@@H]2C[C@H](C(=O)NCCCCCNC(=O)CS)[C@H](c3ccc(O)cc3)N2C1=O`: the composite z-score came out at 0.534. In the case of `C=CCC(OC(C)=O)[C@@H]1[C@@H](N(Cc2ccc(-c3cccc(C(F)(F)F)c3)o2)C(=O)Cc2ccc(F)cc2)c2cc(OCCCO)ccc2N1C(=O)c1ccc(-c2ccccc2)cc1` (stereo partly specified), the composite z-score is -0.197. For `CO[C@]12C=C(Br)[C@@H](C[C@@H]1c1ccccc1)[C@@]1(CO1)C2=O` the value was -0.245; for `COCCOC(=O)N1C(=O)[C@@]2(c3cc(C#CCC(C(=O)OC)C(=O)OC)ccc31)[C@H](c1ccccc1OCCO)N1[C@H](c3ccccc3)[C@H](c3ccccc3)OC(=O)[C@H]1[C@@H]2C(=O)N1CCCCCCC1`, 2.18.

Turning to `CCOC(=O)C1=CC[C@@H](c2ccccc2)N(S(=O)(=O)c2ccc(C)cc2)[C@H]1C`, the composite z-score is 2.49. With `O=C1c2ccccc2[C@](Cc2ccccc2I)(C(=O)NCC(F)(F)F)[C@H](c2ccc(CO)cc2)N1Cc1ccccc1C(F)(F)F`, the composite z-score is 1.58.
